Screening results: PubChem BioAssay, National Center for Advancing Translational Sciences (NCATS)
15-hLO-2 inh = qHTS Assay for Inhibitors of 15-hLO-2 (15-human lipoxygenase 2) | Potency, µM (series often up to 57.1 µM), hits mostly inhibitors | purified 15hLO-2, xylenol orange hydroperoxide absorbance | hit rate 0.56% among 110,000; further: nearly all actives have a fitted effect of over 60% in size
Target sequence (O15296 whole entry, looked up): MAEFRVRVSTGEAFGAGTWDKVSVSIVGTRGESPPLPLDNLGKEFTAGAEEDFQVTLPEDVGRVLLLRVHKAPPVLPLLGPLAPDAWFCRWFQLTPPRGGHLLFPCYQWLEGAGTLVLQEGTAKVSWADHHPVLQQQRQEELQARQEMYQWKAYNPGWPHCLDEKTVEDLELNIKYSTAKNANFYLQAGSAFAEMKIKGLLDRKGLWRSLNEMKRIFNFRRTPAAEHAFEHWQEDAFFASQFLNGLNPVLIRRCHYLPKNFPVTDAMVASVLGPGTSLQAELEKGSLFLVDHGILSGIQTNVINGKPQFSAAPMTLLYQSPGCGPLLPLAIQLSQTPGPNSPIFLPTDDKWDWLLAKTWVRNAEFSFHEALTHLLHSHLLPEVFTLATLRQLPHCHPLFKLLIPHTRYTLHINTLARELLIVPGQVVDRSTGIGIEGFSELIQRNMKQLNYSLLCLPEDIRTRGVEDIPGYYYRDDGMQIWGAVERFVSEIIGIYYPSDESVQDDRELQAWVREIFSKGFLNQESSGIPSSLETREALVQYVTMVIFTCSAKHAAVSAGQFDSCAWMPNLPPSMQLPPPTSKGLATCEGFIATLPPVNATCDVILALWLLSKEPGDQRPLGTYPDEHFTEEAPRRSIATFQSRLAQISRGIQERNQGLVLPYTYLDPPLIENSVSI
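Screening format was qHTS against 50 nM purified 15hLO-2 in Hepes pH 7.5 with detergent. Activity follows hydroperoxide formation from 45 uM arachidonic acid, measured as 573:405 nm absorbance ratio of the ferric-xylenol orange complex.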
PNC assembly inh = High Content Assay for Compounds that inhibit the Assembly of the Perinucleolar Compartment; PC3M PTB-GFP, PNC prevalence imaging, 16 h; stronger effect = lower value; activity change (PNC), negative = inhibition, % at 10 µM; hit rate 3.1% among 140,000; AID 2417, 2010;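 active means readout at or below -70, meaning at least 70% loss of cells showing the perinucleolar compartment, a nuclear body marking cancer cells; inconclusive means readout between -30 and a set limit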
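PC3M cells stably expressing PTB-GFP, 750–1000 cells/well, treated 16 h at 37 °C with compound (23 nl of library stock), in duplicate. After paraformaldehyde fixation and Hoechst stain, imaged at 20x; PNC prevalence scored by image analysis.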
ALOX12 inhib = qHTS Assay for Inhibitors of 12-hLO (12-human lipoxygenase); purified 12-hLO, xylenol orange hydroperoxide absorbance; Potency, µM (titrated, usually from 57.1 µM), actives largely listed as inhibitors; hit rate 0.12% among 150,000; AID 1452, 2008; further: nearly all actives have a fitted effect of over 55% in size
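150 nM 12hLO, 25 mM Hepes pH 7.0 + 0.01% Triton X-100; cpd preinc 15 min RT; 40 uM arachidonic acid, 30 min RT; Fe-XO 30 min; A573/A405 ratio as read-out.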
A number is an active result; . = inactive; ? = inconclusive; / = not tested or not shown; [ ] = dose if it differs, or a comment. A selection: hits, their analogues and other compounds. The true share with any hit is near 3.1%. Unless noted, the call rests on the fitted dose curve; in most records, active means well fitted curve in the direction sought with a large enough effect; inconclusive means small, poorly fitted or top-dose-only effect, or another doubt; inactive means no such curve, though single readings can be large; an effect the other way counts as inactive or inconclusive.

SMILES	15-hLO-2 inh	PNC assembly inh	ALOX12 inhib
OC1CCN(c2ncnc3nc[nH]c23)CC1	/	.	.
CCOC(=O)c1ccccc1NC(=O)CSc1nccn1C	/	-100	.
O=C1c2ccccc2C(=O)c2c(Nc3cc4c5c(ccc6c7ccc8c9c(cc(Nc%10cccc%11c%10C(=O)c%10ccccc%10C%11=O)c(c3c56)c97)-c3ccccc3C8=O)C(=O)c3ccccc3-4)cccc21	.[11.4 µM]	/	.[11.4 µM]
Cc1cc(C(F)(F)F)n(-c2nc(C(=O)NNS(=O)(=O)c3ccccc3)cs2)n1	.	?	.
O=C(c1cccc(F)c1)N1CCC[C@@]2(CCN(c3ncccn3)C2)C1	.	/	.
COc1cc(O)c(C(=O)O)c(O)c1	.	/	.
COc1cccc(Cn2c(=O)c(CCc3ccccc3)nc3cncnc32)c1	.	/	/
COc1cc(C(=O)NC(=S)Nc2ccc(NC(=O)c3ccco3)cc2)cc(OC)c1OC	/	.	.
CN1[C@@H]2CC[C@H]1CC(OC(c1ccccc1)c1ccccc1)C2 (some centres undefined)	.[11.4 µM]	/	.[11.4 µM]
CSc1nncc(/C(C)=N\Nc2cccc(C)c2)n1	3.2µM	.	.
Cc1ccc2c(c1)CC[C@H]1CC(=O)CC[C@@]21C	.	/	.
COc1cc2c(C=O)c3c4c(cc(OC)c(OC)c4c2cc1OC)CCN3C	32µM	/	?
O=c1c2ccccc2c(-c2ccc(O)cc2)nn1-c1cccc(C(F)(F)F)c1	/	-85	.
O=C(Nc1cccc(F)c1)N1CCCC2(CCN(C(=O)c3csnn3)CC2)C1	.	/	.
CCOc1cccc(-c2nnc(SCC(=O)Nc3cc(OC)cc(OC)c3)n2N)c1	.	?	.
CCOC(=O)c1c(C)n(C)c2ccc(O)c(CN3CCN(C)CC3)c12	.	.	.
CC(=O)NC1=NN(C(C)=O)C(c2sccc2C)S1 (centres undefined)	.	.	.
CCCCn1nnnc1SCC(=O)N1CCN(C(=O)c2ccco2)CC1	.	.	.
CC1(C)OCC(CSC2=C(SCC3COC(C)(C)O3)C(=O)c3ncccc3C2=O)O1 (centres undefined)	.	/	.
Cc1cc(N2CCCCC2)n2nc(C)c(-c3ccccc3)c2n1	.	-82	.
O=C(CN1C(=O)c2cccc3cccc(c23)C1=O)N1CCN(c2ccccn2)CC1	/	-104	.
Cc1[nH]c2ccccc2c1C(=O)C(=O)N1CC=C(c2ccccc2)CC1	/	?	.
Cn1ncc2c(Nc3ccccc3Br)ncnc21	.	.	.
COCCN(CCOC)S(=O)(=O)c1ccc(C(=O)Nc2sc3c(c2C(N)=O)CCCCC3)cc1	/	-119.3	.
CCOc1ccc(S(=O)(=O)N2c3ccccc3CC2C)cc1 (centres undefined)	.	-103	.
SMILES	15-hLO-2 inh	PNC assembly inh	ALOX12 inhib
Cc1ccc2nc(NCc3ccccc3)[nH]c2c1	.	-103	.
COC(=O)[C@@H]1C[C@@]1(C)[C@@H](NC(=O)OCc1ccccc1)c1ccccc1	.	/	.
CC1CCc2nn(CC(=O)NCCN3CCOCC3)cc2C1 (centres undefined)	.	-82	.
C[C@@]12CC[C@H]3[C@H](CC=C4C[C@@H](O)CC[C@@]43C)[C@@H]1CC[C@@H]2N(CCO)CCO	.[11.4 µM]	/	.[11.4 µM]
Cc1nc(N2CCOCC2)c2nc(-c3ccccc3)n(CCN3CCOCC3)c2n1	.	/	.
CC1(C)Cc2c(c(N3CCOCC3)nc3snc(N)c23)CO1	.	.	.
O=C(Nc1ccc2c(c1)OCO2)c1cccc(S(=O)(=O)N2CCCC2)c1	.[2.29 µM]	?	.
CCOC(=O)c1c(NC(=O)c2ccccc2N(C)S(=O)(=O)c2ccccc2)sc2c1CCCC2	/	.	.
CCN(CC)CC(=O)n1c2c(c3ccccc31)CCCC2	.	-100	.
O=C(O)CCSCc1ccc(I)cc1	.[11.4 µM]	/	.[11.4 µM]
CC(C)N(CCC(=O)c1ccc2ccccc2c1)Cc1ccccc1	13µM	/	?
Cc1cccc(C)c1NC(=O)COC(=O)C1Cc2ccccc2CN1C(=O)c1ccccc1 (centres undefined)	/	?	.
Cc1cc(=O)[nH]c2cc(O)ccc12	.	?	.
CC(=O)N1CCc2cc(S(=O)(=O)Nc3cccc(C(F)(F)F)c3)ccc21	.	.	.
Cn1c(=O)c2[nH]c([C@@H]3CC(=O)C[C@H](c4nc5c([nH]4)c(=O)n(C)c(=O)n5C)N3)nc2n(C)c1=O	.[11.4 µM]	/	.[11.4 µM]
COC(=O)N1CCC2(CCCN(C(c3ccccc3)c3ccccc3)C2)CC1	.	/	.
CC(C)Oc1ccccc1C1CC(=O)Nc2cc3c(cc21)OCO3 (centres undefined)	.	-81	.
CCCC[C@@H]1C[C@H]1C(NC(=O)c1cccs1)c1ccc(Cl)cc1 (some centres undefined)	.	/	.
O=C(C1CCCN(S(=O)(=O)c2cccc3cccnc23)C1)N1CCN(c2ccc(F)cc2)CC1 (centres undefined)	.	-81.3	.
O=C(N/N=C/c1cccc(OC(=O)N2CCOCC2)c1)c1cccs1	/	.	.
COc1ccc(N(C(=O)Cc2cccs2)C(C(=O)NC2CCCCC2)c2cccn2C)cc1OC (centres undefined)	/	-115.7	.
C=CCNC(=S)N/N=C/c1ccc(-c2cc(Cl)ccc2Cl)o1	?	.	.
CN(Cc1cc(Br)cc(Br)c1O)Cc1c(O)ccc2ccccc12	.[11.4 µM]	/	.[11.4 µM]
CNC(=S)NNC(=O)CCn1nc(C)c(Br)c1C	.	.	.
CCCNC(=O)NS(=O)(=O)c1cnccc1Sc1ccc(Cl)cc1	.	.	.
SMILES	15-hLO-2 inh	PNC assembly inh	ALOX12 inhib
CC(=O)Nc1nnc(SCC(=O)NCC2CCCO2)s1 (centres undefined)	.	-100	.
COc1ccc(/C(C)=N\NS(C)(=O)=O)c(OC)c1	/	-84	.
O=c1c2c(nc3nc(COc4ccccc4)[nH]n13)CCC2	.	-110	.
CCC1=C2CC[C@H]3C(=O)NC(=O)[C@H]3[C@H]2[C@@]2(Cc3ccccc3)C(=NCc3ccccc3)OC(=O)N2C1=O	.	/	.
C[C@H]1Cc2c(COc3ccccc3)nc3c(c2CO1)CN(S(=O)(=O)c1ccc(C#N)cc1)CC3	/	/	.[11.4 µM]
COCC(=O)N1CCC2(CCCN(Cc3ccccc3OC)C2)CC1	.	/	.
CC1(CN2CCC(n3c(=O)[nH]c4ccccc43)CC2)OCc2ccccc2-n2cccc21 (centres undefined)	.[0.0915 µM]	/	.[0.00818 µM]
COc1ccc2c3c1O[C@H]1C[C@H](O)C=C[C@@]31CCN(C)C2	.	/	.
COc1ccc(CN2CC(C(=O)NCCN3CCOCC3)CC2=O)cc1 (centres undefined)	.	-90	.
O=C(O)C[C@H](Nc1ccccc1)C(=O)O	.[11.4 µM]	/	.[11.4 µM]
CC[C@H](NC(C)C)[C@H](O)c1ccc(O)c(O)c1	.	/	.
Cc1ccccc1-c1nc(NCCN2CCOCC2)c2ccccc2n1	.	/	.
Cc1nc2cnc(N(C)C)nc2n(C[C@H]2CCCO2)c1=O	.	/	/
COC(=O)c1cn(CCOc2ccc(C)cc2)c2ccccc12	.	-82	.
C[C@@H](N)C1CCC(C(=O)Nc2ccncc2)CC1 (some centres undefined)	.	/	.
CCOCC(=O)Nc1cccc(OC)c1	/	-89	.
COc1ccc(-c2nc3cnc(N4CCN(C)CC4)nc3n(CCC#N)c2=O)cc1	.	/	.
COc1cccc(C2c3c(oc4ccc(Cl)cc4c3=O)C(=O)N2c2cc(C)on2)c1OC (centres undefined)	.	-136	.
CCCc1ccc(OCc2nc(-c3ccc(NC(=O)c4cccs4)cc3)no2)cc1	/	-91	.
